# Data published in PubChem BioAssay.
# Target: Neurogenic locus notch homolog protein 2 (Homo sapiens) (UniProt Q04721)
# Experiment: Notch2 binders on small-molecule microarrays, primary screen, biochemical, small-molecule microarray, 635 nm fluorescence, stem cell growth factors (AID 1073)
# Details: Notch2 binding, higher = more signal
# Neurogenic locus notch homolog protein 2 (Homo sapiens), sequence (Q04721 whole entry, looked up): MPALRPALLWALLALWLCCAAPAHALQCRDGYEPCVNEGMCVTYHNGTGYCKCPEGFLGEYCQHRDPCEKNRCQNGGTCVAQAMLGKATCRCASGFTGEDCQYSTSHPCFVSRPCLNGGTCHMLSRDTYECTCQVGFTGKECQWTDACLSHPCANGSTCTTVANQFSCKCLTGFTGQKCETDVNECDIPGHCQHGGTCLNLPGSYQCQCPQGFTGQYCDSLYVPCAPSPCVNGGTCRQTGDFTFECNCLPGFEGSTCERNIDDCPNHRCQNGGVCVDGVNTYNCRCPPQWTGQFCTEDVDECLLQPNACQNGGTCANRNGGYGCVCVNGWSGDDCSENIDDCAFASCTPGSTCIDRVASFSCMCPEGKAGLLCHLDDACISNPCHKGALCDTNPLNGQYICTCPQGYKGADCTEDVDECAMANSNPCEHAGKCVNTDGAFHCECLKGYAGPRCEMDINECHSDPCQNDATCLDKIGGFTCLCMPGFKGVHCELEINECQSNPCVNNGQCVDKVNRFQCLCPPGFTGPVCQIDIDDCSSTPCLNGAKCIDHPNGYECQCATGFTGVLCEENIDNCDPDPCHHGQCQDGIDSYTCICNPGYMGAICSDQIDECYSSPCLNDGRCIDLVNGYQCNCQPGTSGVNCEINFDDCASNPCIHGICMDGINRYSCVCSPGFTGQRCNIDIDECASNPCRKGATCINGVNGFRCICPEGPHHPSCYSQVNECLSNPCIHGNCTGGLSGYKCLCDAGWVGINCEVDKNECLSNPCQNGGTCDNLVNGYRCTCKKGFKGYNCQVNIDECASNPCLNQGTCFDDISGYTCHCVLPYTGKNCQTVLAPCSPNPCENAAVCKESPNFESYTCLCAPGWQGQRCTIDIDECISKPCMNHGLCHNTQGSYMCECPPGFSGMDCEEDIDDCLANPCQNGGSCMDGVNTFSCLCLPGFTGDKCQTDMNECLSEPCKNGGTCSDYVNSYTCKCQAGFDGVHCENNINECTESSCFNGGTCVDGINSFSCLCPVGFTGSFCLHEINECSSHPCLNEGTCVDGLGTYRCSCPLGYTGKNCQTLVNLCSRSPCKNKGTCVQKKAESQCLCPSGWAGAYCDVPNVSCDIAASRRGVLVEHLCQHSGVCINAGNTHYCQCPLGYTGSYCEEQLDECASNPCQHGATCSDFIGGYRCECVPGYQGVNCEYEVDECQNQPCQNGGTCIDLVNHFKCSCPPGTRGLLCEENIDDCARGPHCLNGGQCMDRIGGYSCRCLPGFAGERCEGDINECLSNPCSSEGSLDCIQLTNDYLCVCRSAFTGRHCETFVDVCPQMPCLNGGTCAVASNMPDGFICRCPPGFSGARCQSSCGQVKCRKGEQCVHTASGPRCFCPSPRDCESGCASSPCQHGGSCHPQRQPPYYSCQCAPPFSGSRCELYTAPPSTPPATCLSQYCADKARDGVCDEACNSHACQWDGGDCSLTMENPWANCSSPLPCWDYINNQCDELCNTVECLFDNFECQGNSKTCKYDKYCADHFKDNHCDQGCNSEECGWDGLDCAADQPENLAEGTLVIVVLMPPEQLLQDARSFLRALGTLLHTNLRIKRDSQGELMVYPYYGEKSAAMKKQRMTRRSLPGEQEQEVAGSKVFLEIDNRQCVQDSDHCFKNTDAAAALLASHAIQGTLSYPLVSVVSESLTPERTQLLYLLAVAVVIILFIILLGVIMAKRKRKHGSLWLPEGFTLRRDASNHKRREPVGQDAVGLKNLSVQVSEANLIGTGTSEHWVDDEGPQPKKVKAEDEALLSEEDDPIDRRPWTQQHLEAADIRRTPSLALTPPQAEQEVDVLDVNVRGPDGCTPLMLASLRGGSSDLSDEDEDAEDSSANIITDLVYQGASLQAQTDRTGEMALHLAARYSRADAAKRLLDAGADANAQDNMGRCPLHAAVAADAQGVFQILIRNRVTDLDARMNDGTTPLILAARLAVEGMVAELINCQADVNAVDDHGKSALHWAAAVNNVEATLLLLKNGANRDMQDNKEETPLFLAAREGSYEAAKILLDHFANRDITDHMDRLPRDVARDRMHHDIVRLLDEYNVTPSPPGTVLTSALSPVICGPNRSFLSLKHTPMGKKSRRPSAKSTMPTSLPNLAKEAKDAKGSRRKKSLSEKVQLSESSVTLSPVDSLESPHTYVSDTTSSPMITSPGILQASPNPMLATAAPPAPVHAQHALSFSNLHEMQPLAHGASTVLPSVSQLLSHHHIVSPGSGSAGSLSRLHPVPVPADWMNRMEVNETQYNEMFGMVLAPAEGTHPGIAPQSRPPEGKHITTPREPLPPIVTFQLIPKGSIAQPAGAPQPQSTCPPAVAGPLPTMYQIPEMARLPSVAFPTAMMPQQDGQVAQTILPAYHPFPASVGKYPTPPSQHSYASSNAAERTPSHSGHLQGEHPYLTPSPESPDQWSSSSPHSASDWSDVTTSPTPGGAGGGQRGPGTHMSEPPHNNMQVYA
row,SMILES,composite z-score
1,C=CCOC(=O)[C@@H]1[C@H]2C(=O)O[C@H](c3ccccc3)[C@H](c3ccccc3)N2[C@H](c2ccc(OCCOC(=O)[C@H]3C[C@H]4C(=O)N[C@@H](CCCC[N+](C)(C)C)C(=O)N4[C@H]3c3cccc(OCCO)c3)cc2)[C@@]12C(=O)Nc1ccc(I)cc12,0.827
2,COc1ccc([Si](C)(C)[C@H]2[C@H](CC(=O)N3Cc4ccccc4C[C@H]3CO)O[C@@]3(C(=O)N(Cc4cccc(I)c4)c4ccccc43)[C@@H]2C)cc1,0.379
3,C=CCCN(CC#C[C@H]1Oc2ccccc2S(=O)(=O)N2CCC[C@@H]12)S(=O)(=O)c1ccc(C)cc1,-0.271
4,C[n+]1ccc2ccc(O)cc2c1,0.12
5,COc1ccc([Si](C)(C)[C@@H]2[C@@H](CCO)O[C@]3(C(=O)N(Cc4cccc(N5CCCCC5=O)c4)c4ccccc43)[C@H]2C)cc1,0.869
6,Cc1ccc(N2C(=O)c3ccccc3[C@@H](C(=O)NC(C)C)[C@@H]2c2ccc(CO)cc2)nc1,-0.333

# Target: Pro-neuregulin-1, membrane-bound isoform (Homo sapiens) (UniProt Q02297)
# Sequence (Q02297 whole entry, looked up, canonical isoform): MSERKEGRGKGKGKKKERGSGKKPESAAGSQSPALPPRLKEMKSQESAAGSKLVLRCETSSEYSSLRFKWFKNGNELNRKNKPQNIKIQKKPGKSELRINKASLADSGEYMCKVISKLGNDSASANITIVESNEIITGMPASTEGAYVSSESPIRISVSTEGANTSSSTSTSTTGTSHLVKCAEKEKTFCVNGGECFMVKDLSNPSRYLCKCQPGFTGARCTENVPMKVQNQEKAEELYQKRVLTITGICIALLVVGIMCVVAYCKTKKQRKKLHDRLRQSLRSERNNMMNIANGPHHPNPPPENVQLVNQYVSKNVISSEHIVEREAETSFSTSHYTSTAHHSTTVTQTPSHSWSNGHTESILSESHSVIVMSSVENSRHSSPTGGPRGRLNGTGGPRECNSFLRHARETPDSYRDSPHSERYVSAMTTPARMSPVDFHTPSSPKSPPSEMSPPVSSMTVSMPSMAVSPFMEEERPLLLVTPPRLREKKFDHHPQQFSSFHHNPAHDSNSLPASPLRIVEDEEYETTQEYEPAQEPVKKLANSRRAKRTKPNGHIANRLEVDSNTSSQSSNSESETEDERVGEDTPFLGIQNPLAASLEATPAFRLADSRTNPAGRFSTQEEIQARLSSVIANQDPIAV
# Experiment: NRG1 binders on small-molecule microarrays, primary screen, psychiatric disease protein project, biochemical, small-molecule microarray, fluorescence 635/667 (AID 1075);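 further: score combines 667 nm spot fluorescence with signal to noise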
# Details: NRG1 binding, 635 nm fluorescence, higher = more signal
row,SMILES,composite z-score
1,C=C(CCCC)/C(=C/C[C@H](OC(C)=O)c1ccc(CO)o1)c1cc(C(=O)OC)ccc1OC,0.714
2,CC(C)(C)OC(=O)CC[C@]1(C(=O)NCC(O)CO)N=C(c2ccc(OCCCO)cc2)O[C@H]1c1ccccc1CN=[N+]=[N-] (stereo partly specified),2.09
3,COC(=O)[C@@]1(Cc2ccc(OC)cc2)[C@H]2c3cc(C(=O)N(C)C)n(Cc4ccc(OC)c(OC)c4)c3C[C@H]2CN1C(=O)c1ccccc1,1.86
4,[N-]=[N+]=NCc1ccccc1C[C@@]1(C(=O)NCc2ccccc2)N=C(c2ccc(OCCCO)cc2)O[C@@H]1c1ccccc1CN=[N+]=[N-],0.926
5,[N-]=[N+]=NCc1ccccc1[C@H]1OC(c2ccc(OCCCO)cc2)=N[C@@]1(Cc1ccccc1)C(=O)O,1.1
6,NC(=O)NCC#Cc1ccc2c(c1)[C@]1(C(=O)N2)[C@H](C(=O)NC[C@H](O)c2ccccc2)[C@H]2C(=O)O[C@H](c3ccccc3)[C@H](c3ccccc3)N2[C@@H]1c1ccccc1OCCO,1.21
7,C=C(C(=O)CC[C@H](OC(=O)c1cccnc1)c1ccccc1OCCO)C(C)C,-0.124
8,COc1ccc([Si](C)(C)[C@@H]2[C@@H](CCO)O[C@]3(C(=O)N(Cc4ccc(N5C(=O)c6cccc7cccc5c67)cc4)c4ccccc43)[C@H]2C)cc1,0.995
9,COc1ccc([Si](C)(C)[C@H]2[C@H](CCO)O[C@@]3(C(=O)N(Cc4ccccc4)c4ccc(N5C(=O)COc6ccccc65)cc43)[C@@H]2C)cc1,1.06
10,O=C1C2C=CC(C(O)c3ccccn3)N(Nc3ccccc3F)C2C(=O)N1c1ccccc1 (stereo unspecified),0.301
11,CN(C)CCCC[C@@H]1NC(=O)[C@@H]2C[C@H](C(=O)NCCCCCN)[C@H](c3ccc(O)cc3)N2C1=O,2.23
12,O=C(NCC(O)CO)[C@@]1(Cc2ccccc2)COC(c2ccc(OCCCO)cc2)=N1 (stereo partly specified),0.736
13,CCOC(=O)N1C(c2ccc(OCCCO)cc2)=NC(C(=O)OC)N1C(=O)OCC (stereo unspecified),1.39
14,CO[C@H]1O[C@H](CO)[C@@H](OC(=O)Nc2cccc(F)c2)[C@H](OC(=O)Nc2ccccc2-c2ccccc2)[C@@H]1OC(=O)Nc1ccccc1-c1ccccc1,1.75
15,O=C1OCC=C[C@H]2OC34C=CCN(c5ccc6ccccc6c5)C(=O)[C@H]3N(CCO)C(=O)[C@@H]4[C@@H]12 (stereo partly specified),1.7
16,COc1cc2c(cc1O)C(c1ccc(CN3CCCC3)cc1)N(Cc1sc3ccccc3c1Cl)CC2 (stereo unspecified),0.072
17,O=C1OCC=C[C@H]2OC34C=CCN(c5ccc(Cl)cc5)C(=O)[C@H]3N(CCCO)C(=O)[C@@H]4[C@@H]12 (stereo partly specified),0.3
18,NC(=O)[C@@]1(CCS(=O)(=O)c2ccccc2)N=C(c2ccc(OCCCO)cc2)O[C@H]1c1ccccc1,0.0342

row,SMILES,composite z-score
1,CC(=O)NCCCC[C@@H]1NC(=O)[C@@H]2C[C@H](C(=O)NCc3ccc(F)cc3)[C@H](c3ccc(O)cc3)N2C1=O,0.772
2,O=C1OCCC=C[C@H]2OC34C=CCN(c5ccc6ccccc6c5)C(=O)[C@H]3N(CCCCCCO)C(=O)[C@@H]4C12 (stereo partly specified),2.03
3,Cc1ccc(F)cc1S(=O)(=O)N[C@@H]1CCN(Cc2ccc(C(F)(F)F)cc2)C1,0.0824
4,CC(C)NC(=O)[C@@]1(c2ccc([N+](=O)[O-])cc2)CC(=O)N(C(C)C)[C@@H]1c1ccc(CO)cc1,-0.524
5,C=CCC(OC(C)=O)[C@@H]1[C@@H](N(Cc2ccc(-c3ccccc3)cc2)C(=O)c2ccc(C)cc2)c2cc(OCCCO)ccc2N1C(=O)c1ccc2ccccc2n1 (stereo partly specified),0.676
6,C=CCC(OC(C)=O)[C@@H]1[C@@H](N(Cc2cc3ccccc3o2)C(=O)c2ccc(C)cc2)c2cc(OCCCO)ccc2N1C(=O)c1ccc(-c2ccccc2)cc1 (stereo partly specified),-0.158
7,COCCCNC(=O)[C@@]1(Sc2ccc(C)cc2)CC(=O)N(Cc2ccccc2)[C@@H]1c1ccc(CO)cc1,0.505
8,COc1ccc(C(=O)Nc2cccc(CN3C(=O)[C@@]4(O[C@@H](CCn5cc([C@H](O)c6ccccc6)nn5)[C@H]([Si](C)(C)c5ccc(OC)cc5)[C@H]4C)c4ccccc43)c2)cc1,0.838
9,CN1C(=O)C2C=CC(C(O)c3ccccc3)N(NC(=O)OC(C)(C)C)C2C1=O (stereo unspecified),0.871
10,[N-]=[N+]=NCc1ccccc1C[C@]1(C(=O)NCc2ccccc2)COC(c2ccc(OCCCO)cc2)=N1,1.17
11,C=CC[C@@]1(C(=O)NCCN2CCOCC2)N=C(c2ccc(OCCCO)cc2)O[C@@H]1c1ccccc1CN=[N+]=[N-],1.26
12,C=CCOC(=O)[C@@H]1[C@H]2C(=O)O[C@H](c3ccccc3)[C@H](c3ccccc3)N2[C@H](c2ccc(OCCOC(=O)[C@H]3C[C@H]4C(=O)N[C@@H](CCCC[N+](C)(C)C)C(=O)N4[C@H]3c3cccc(OCCO)c3)cc2)[C@@]12C(=O)Nc1ccc(I)cc12,-0.306
13,COc1ccc([Si](C)(C)[C@H]2[C@H](CC(=O)N3Cc4ccccc4C[C@H]3CO)O[C@@]3(C(=O)N(Cc4cccc(I)c4)c4ccccc43)[C@@H]2C)cc1,0.438
14,C=CCCN(CC#C[C@H]1Oc2ccccc2S(=O)(=O)N2CCC[C@@H]12)S(=O)(=O)c1ccc(C)cc1,0.353
15,C[n+]1ccc2ccc(O)cc2c1,0.615
16,COc1ccc([Si](C)(C)[C@@H]2[C@@H](CCO)O[C@]3(C(=O)N(Cc4cccc(N5CCCCC5=O)c4)c4ccccc43)[C@H]2C)cc1,1.06
17,Cc1ccc(N2C(=O)c3ccccc3[C@@H](C(=O)NC(C)C)[C@@H]2c2ccc(CO)cc2)nc1,-0.318
